The results in this text go back to PubChem BioAssay AID1252 (The Scripps Research Institute Molecular Screening Center, 2008).

This is one part of the list. Active and inactive are the calls of the source.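 The calls were made as follows: active = over 50% activation at some tested dose; inactive = under 50% activation at every tested dose.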

The assay in a line: Hsp70 transcriptional activators, dose response, cell-based, HeLa, Hsp70 promoter luciferase, luminescence, triplicate (AID 1252). The note with it: HeLa hsp70.1pr-luc reporter; series mostly up to 99 µM.
With `COc1ccc(NC(=O)/C(Cl)=C(/Cl)S(=O)Cc2ccc(C)cc2)cn1` (centres undefined), the molecule was classed as inactive.

As to `COCCn1c(C)cc(C(=O)CSc2nc3ccccc3c(=O)n2C(C)COC)c1C` (centres undefined), the molecule was called inactive.

For the molecule `COc1ccc(CS(=O)/C(Cl)=C(/Cl)C(=O)Nc2ccc(OC)nc2)cc1` (centres undefined), the result was inactive.

As to `O=C(/C=C/Sc1ncn[nH]1)c1ccc(Cl)cc1`, the molecule was called inactive.
